Laboratory results taken from the supplement of paper PMC6555819.

How the values were obtained:
Experiment in all cases: PBM binding z-score (relative to random genomic background probes); higher = stronger binding; sequences stand for … in GC…GCGATTGACAGCGTAGAATGAAGG
[1] = test system: FXR:RXRa (NR concentration 270 nM, RXRa partner concentration 90 nM)
Procedure, shortened: (§1)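 Ligand-free nuclear receptor dimers were bound for 1 h to custom Agilent 4×180K protein-binding microarrays. Detection used antibodies against each partner (one per run). Binding z-scores rest on regression-normalized fluorescence, with random background probes as the reference.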

[2] = test system: LXRa:RXRa (NR concentration 270 nM, RXRa partner concentration 90 nM)
Procedure, shortened: as §1

[3] = test system: LXRa homodimer (NR concentration 270 nM)
Procedure, shortened: as §1

[4] = test system: LXRb:RXRa (NR concentration 270 nM, RXRa partner concentration 90 nM)
Procedure, shortened: as §1

[5] = test system: LXRb homodimer (NR concentration 270 nM)
Procedure, shortened: as §1

[6] = test system: PPARa:RXRa (NR concentration 270 nM, RXRa partner concentration 90 nM)
Procedure, shortened: as §1

[7] = test system: PPARg:RXRa (NR concentration 180 nM, RXRa partner concentration 90 nM)
Procedure, shortened: as §1

[8] = test system: PPARg:RXRa 270nM:90nM, anti-RXR (NR concentration 270 nM, RXRa partner concentration 90 nM)
Procedure, shortened: as §1

[9] = test system: PPARg:RXRa 30nM:10nM, anti-RXR (NR concentration 30 nM, RXRa partner concentration 10 nM)
Procedure, shortened: as §1

[10] = test system: PPARg:RXRa 90nM:30nM, anti-RXR (NR concentration 90 nM, RXRa partner concentration 30 nM)
Procedure, shortened: as §1

[11] = test system: PPARg:RXRa DBDmut IVT, anti-RXR (DBD mutation: RXRa K156A/R161A, NR concentration 270 nM, RXRa partner concentration 90 nM)
Procedure, shortened: as §1

[12] = test system: PPARg:RXRa IVT, anti-PPARg (NR concentration 270 nM, RXRa partner concentration 90 nM)
Procedure, shortened: as §1

[13] = test system: PPARg DBDmut:RXRa IVT, anti-PPARg (DBD mutation: PPARg1 K132A/R137A, NR concentration 270 nM, RXRa partner concentration 90 nM)
Procedure, shortened: as §1

[14] = test system: PPARg DBDmut IVT, anti-PPARg (DBD mutation: PPARg1 K132A/R137A, NR concentration 270 nM)
Procedure, shortened: as §1

[15] = test system: PPARg homodimer (NR concentration 180 nM)
Procedure, shortened: as §1

[16] = test system: PXR:RXRa (NR concentration 270 nM, RXRa partner concentration 90 nM)
Procedure, shortened: as §1

[17] = test system: PXR homodimer (NR concentration 270 nM)
Procedure, shortened: as §1

[18] = test system: RARa:RXR (NR concentration 270 nM, RXRa partner concentration 90 nM)
Procedure, shortened: as §1

[19] = test system: RARa homodimer (NR concentration 270 nM)
Procedure, shortened: as §1

[20] = test system: RARb:RXRa (NR concentration 270 nM, RXRa partner concentration 90 nM)
Procedure, shortened: as §1

Sequence	PBM binding z-score [1]	PBM binding z-score [2]	PBM binding z-score [3]	PBM binding z-score [4]	PBM binding z-score [5]	PBM binding z-score [6]	PBM binding z-score [7]	PBM binding z-score [8]	PBM binding z-score [9]	PBM binding z-score [10]	PBM binding z-score [11]	PBM binding z-score [12]	PBM binding z-score [13]	PBM binding z-score [14]	PBM binding z-score [15]	PBM binding z-score [16]	PBM binding z-score [17]	PBM binding z-score [18]	PBM binding z-score [19]	PBM binding z-score [20]
CAAACTAGGTCACAGAGGTCAAAGTGCGTGCGTA	7.35	6.76	7.05	6.54	2.29	6.71	10.1	8.21	6.64	8.45	8.28	9.04	1.58	0.779	3.18	6.72	9.97	7.47	2.13	5.4
AATACAGGGGCACTAGGCCAGAGTAGGTACGAAT	-0.0916	0.117	-0.197	0.693	-0.000441	1.5	2.84	2.51	0.512	1.26	2.1	3.75	0.831	0.38	0.784	-0.286	-0.158	-0.2	-0.664	1.16
AGAATGAGGTTAAGGTCAGGGAAACAGAATACAT	5.36	4.12	0.675	3.93	0.526	5.21	5.25	5.04	2.44	4.29	3.24	4.55	1.51	0.964	3.35	3.77	1.59	4.47	2.44	4.27
AGAACGAGGGCACGCTGAGGTGATAGCAGAGTAG	1.52	0.73	-0.584	0.0618	-1	2.18	2.3	2.19	0.193	1.29	4.07	4.06	1.26	0.179	0.573	0.989	-0.0676	1.66	-0.189	2.66
TCTTGTAGATCAATAGGGGTTAAGAAAGTGCGCT	1.29	4.13	0.187	2.93	0.868	2.7	0.337	2.1	2.94	2.42	2.59	1.26	1.26	1.11	1.01	3.87	0.265	2.8	0.509	1.2
ATCTATAGGTAACCAAGTTCAGTGAATGCCGAAC	0.275	0.814	0.873	0.556	0.386	1.01	0.856	0.848	0.142	0.641	2.37	1.81	0.555	1.09	0.665	2.46	2.08	0.857	0.671	1.3
CCTAGCAGGCCAGGGACACTCAAGCATTTCGCTT	-0.315	-0.301	-0.372	-0.68	-0.928	-0.453	0.0348	-0.505	-0.943	-0.701	0.0615	-0.258	-0.983	-1.15	-0.379	-0.644	-0.46	-0.225	-0.182	0.347
GCATATAGGTAATACAAGGTTAAAGTCCGATTGT	0.589	5.43	4.13	2.63	-0.0858	2.39	1.69	1.5	0.655	0.992	4.38	3.23	0.799	0.913	1.39	2.6	0.613	2.53	0.428	0.87
CGTCCAAGGTCAGCAGGTCAGTTAAAGCGACGTG	6.18	4.17	0.53	3.54	-0.0511	4.97	4.14	4.73	1.44	3.28	3.4	3.71	-0.851	-0.676	3.29	3.76	0.476	4.7	1.05	5.53
ATAAGTAGGTTAGCTGGGGTCATTCAGACTAGGC	4.71	5.52	3.28	4.94	1.18	5.41	6.1	5.42	3	5.01	6.73	6.66	3.65	1.92	3.63	6.42	4.39	5.76	1.28	3.24
CCGACTGGTGCATAAGGTTACCATAAGCCAGCCC	0.236	1.78	0.0222	0.722	-0.632	1.04	0.64	1.03	-0.311	0.705	-0.572	-0.302	-0.529	-1.4	0.502	0.475	-0.018	1.18	0.243	0.928
CTCAAAAGGTCGGTTGAGGTGAGTATACGGATAA	2.63	1.8	-0.331	1.63	0.0339	2.98	0.821	1.29	0.383	0.881	-0.129	1.12	0.328	0.889	0.591	3.26	0.191	2.82	-0.384	3.4
GTACCAAGGTGAATAGGTCGCTGATGAGTAGGCG	0.713	0.531	-0.254	0.0295	-0.695	1.95	1.48	1.74	0.17	1.14	1.89	2.89	-0.721	-0.6	0.508	0.271	-0.637	1.34	-0.0761	2.07
CGAACTAGGTCATTGACAGGTCAGTGAATAGTAA	4.77	4.22	2.06	3.2	0.218	5.01	7.86	6.55	3.81	6.32	8.05	7.99	2.07	0.617	3.26	3.56	0.482	5.11	0.887	4.25
ACTAGTTGGTCAGCTGAGGTCACGCACAATTCGG	3.89	3.8	2.33	3.79	0.387	4.12	2.12	3.28	0.707	2.16	1.52	3.03	0.779	-0.0173	2.43	5.57	1.08	4.84	0.816	4.04
CGAACTAGGTCAGAACAGGATAGTGAAGGATGAT	1.16	0.877	-0.252	0.463	-0.465	3.33	5.21	4.24	1.75	3.34	7.17	7.33	2.09	2.21	1.07	0.283	0.0335	1.12	0.743	2.97
GCAGACAGGTGAAACGCAGGTAACTCTGGGTGGC	-0.204	-0.034	-0.674	-0.472	-1.14	0.489	0.484	0.284	-0.673	-0.347	1.28	0.558	-1.09	-1.05	-0.859	-0.322	-1.1	0.0559	-1.16	0.63
TCTGCTAGGGCAACGATGGTCAGCTAATCTGCTA	-0.264	-0.36	-0.78	-0.55	-0.884	0.0492	0.028	0.551	1.02	0.846	2.18	1.59	-0.859	-1.01	-1.1	-0.375	-0.975	-0.218	-0.818	1.58
CCTACTGGGCCAACGGTCATTGATTCCAATGCTC	0.0438	-0.079	0.674	-0.198	-0.607	2.53	5.23	6.24	4.4	5.61	3.68	4.73	-0.311	-0.326	0.249	-0.304	0.00743	-0.143	-0.558	1.37
ATATGTAGGTTACATCCGGGCCATTCAGGCTATG	0.546	2.67	0.422	1.05	0.287	3.13	5.08	4.09	1.51	3.05	7.19	7.09	3.74	3.02	0.583	0.633	0.119	0.816	0.221	1.15
TCTGCTAGGTCAACGATGGTCAGCTGATCTGCTA	3.18	2.66	-0.222	1.72	0.146	3.35	2.72	3.15	1.81	2.66	3.61	4.29	-0.0935	1.17	0.984	1.58	-0.669	2.3	-0.39	4.03
TCTTCTAGATCAAAGGTTAAGAAAGCCGAAGCCT	1.43	1.87	-0.049	2.13	0.536	4.9	7.46	8.19	8.13	8.51	2.42	3.52	0.463	0.915	1.09	1.63	-0.258	2.74	0.0747	1.98
CGTCCAAGGTCAAAGGTCAGTGAAGAGATGACGG	8.56	7.07	3.31	6.61	1.67	7.33	10.8	8.93	8.26	9.54	4.23	5.97	1.75	2.79	4.7	7.11	1.9	8.77	2.78	6.02
CCTGCTAGGTCATGGTCACCTAATCTACAGTATG	3.67	2.86	0.345	2.19	-0.376	3.56	3.28	3.54	1.07	2.72	5	5.09	0.83	0.207	1.89	1.82	-0.294	2.75	-0.115	3.98
TGTCAAAGTTCAAACGTAACGTAAGTATCCACAC	7.01	6.81	5.78	4.82	3	5.43	8.29	7.51	5.26	7.39	0.502	4.09	1.75	1.83	2.5	5.07	4.65	3.8	1.09	4.99
GCAGACAGGTGAAACGCAGGTAACCCAGGGTGGC	-0.174	-0.00229	-0.737	-0.377	-1.23	0.855	0.586	-0.135	-0.728	-0.633	0.158	0.862	-0.147	-0.879	-0.777	-0.365	-0.8	0.305	-1.34	0.601
CCTACTGGGCCAAGGTGATTGATCAGTCAAAGCA	-0.711	-0.732	-0.784	-0.722	-1.14	0.274	1.29	2.08	0.0836	1.45	3.98	3.6	-0.461	-1.01	-0.0957	-0.771	-0.714	-0.606	-1.01	0.182
CCTATTAGTTGACCATGAGGGCAACCGAAGCTCG	1.01	0.684	0.747	0.619	0.6	0.652	0.438	0.373	-0.175	0.282	0.64	0.77	0.542	0.384	1.98	1.48	1.48	1.37	1.39	1.52
CCGACTGGGTCAAGGTTACCATAACGCACAGCCA	3.19	2.1	0.079	2.21	-0.717	4.15	6.25	5.71	3.15	5.32	5.21	5.93	0.445	-0.0986	1.69	2.17	0.366	2.76	0.448	3.62
